From PubChem
Rows were chosen to be rich in hits. Some 21% of all compounds tested hit in one or more screens of this group.
CHX counter: counter-screen for Shiga toxin inhibitors: cycloheximide protein synthesis inhibition; cell reporter, cycloheximide protein synthesis inhibition counterscreen; AID 2314; hit rate 12% among 300,000; max response, %; in the data active = max response mostly above about 13%, no sharp cut-off; inactive = mostly below about 14%; note: read at 38.3 µM for the half of the compounds with a filed dose
Pf growth 48h: P. falciparum growth inhibition at 48 hours (one generation); Potency, µM (series often up to 28.7 µM), hits mostly inhibitors; hit rate 5.9% among 310,000; P. falciparum luciferase growth in erythrocytes, 48 h
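Firefly luciferase activity from engineered P. falciparum reports growth; inhibitors lower the luminescent signal. Cultures contained 2% hematocrit erythrocytes at 0.1% final parasitemia.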
HCV inh: inhibitors of hepatitis C virus infection. hit rate 3.4% among 340,000. Huh7.5.1 HCVcc-Cre infection, luciferase reporter, 44 h. Potency, µM (titrated, usually from 41.8 µM), actives largely listed as inhibitors
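Cells (1,000/well) were plated 4 h before compound, then infected with HCVcc-Cre virus (~0.5 moi). After 44 h further culture, infection was read as luciferase luminescence following a 15 min substrate incubation at room temperature.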
Shiga toxin inh: inhibitors of Shiga toxin in Vero cells | Vero cells, Shiga toxin protein synthesis inhibition reporter | hit rate 9.2% among 290,000 | inhibition, % at 38.7 µM; in the data active = inhibition mostly above about 28%, no sharp cut-off; inactive = mostly below about 43%
Pf growth 96h: inhibits malaria parasite growth, 96 h. P. falciparum luciferase reporter growth, 96 h. Potency, µM (top dose mostly 28.7 µM), most hits filed as inhibitors. hit rate 6.9% among 320,000. AID 504834
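96 h incubation, 37 C, 5% CO2, of luciferase-reporter P. falciparum-infected RBCs (2% hematocrit, 0.05% parasitemia final) with test compounds; endpoint luminescence.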
AMA1-RON2 inh: inhibitors of Plasmodium falciparum AMA1-RON2 interaction | AlphaScreen AMA1-biotinylated RON2 peptide binding | Potency, µM (series often up to 58.2 µM), hits mostly inhibitors | hit rate 0.2% among 360,000; note: nearly all actives have a fitted effect of over 45% in size
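AMA1 (3D7) with his tag at 25 nM final met compounds first, then biotinylated RON2 peptide at 25 nM; detection used donor plus acceptor beads, 10 µg/mL apiece, read by AlphaScreen after 30 min at room temperature.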
Each line names hits and unclear results; the compound was inactive in the other large screens. Unless noted, calls come from the whole dose curve; as a rule, active = well fitted curve in the direction sought with a large enough effect; inconclusive = small, poorly fitted or top-dose-only effect, or another doubt; inactive = no such curve, though single readings can be large; an effect the other way counts as inactive or inconclusive.

COc1ccc(NC(=O)CN(c2ccc(F)cc2)S(=O)(=O)c2ccccc2)c(OC)c1	HCV inh inconclusive
NS(=O)(=O)c1ccc(NC(=S)N2CCN(C(=O)C3CCCO3)CC2)cc1 (centres undefined)	Pf growth 96h inconclusive
CC1CC(C)CN(C(=O)/C=C/c2ccc(S(=O)(=O)N3CCOCC3)cc2)C1 (centres undefined)	Pf growth 48h 9.3µM, Pf growth 96h 5.2µM (no result: CHX counter, Shiga toxin inh)
COc1ccc(-c2nnc(SCC(=O)Nc3ccc(C)cc3)n2C)cc1	Pf growth 96h 5.2µM
COc1ccc2oc(C(=O)OCC(=O)Nc3ccc(C)c(S(=O)(=O)N4CCOCC4)c3)c(C)c2c1	none (no result: CHX counter, Pf growth 48h, HCV inh, Shiga toxin inh, Pf growth 96h)
COc1ccc([N+](=O)[O-])cc1NS(=O)(=O)c1ccc(Cl)c(C(=O)Nc2sc3c(c2C#N)CCCCC3)c1	none (no result: HCV inh, AMA1-RON2 inh)
CCOc1ccc(C2/C(=C(/O)c3ccc(S(=O)(=O)N4CCCCC4)cc3)C(=O)C(=O)N2CCCOC)cc1OC (centres undefined)	Pf growth 48h inconclusive, Pf growth 96h 3.7µM
CC1CCCCN1S(=O)(=O)c1ccc(C(=O)Nc2nnc(C3CC3)o2)cc1 (centres undefined)	Pf growth 48h inconclusive, HCV inh inconclusive, Pf growth 96h 12µM
CCOC(=O)Cn1cc(/C=C(\C#N)C(=O)N2CCOCC2)c2ccccc21	CHX counter 10, Shiga toxin inh 74
O=C(CN(C1CCCCC1)C1CCCCC1)N1CCc2ccccc2C1	HCV inh inconclusive, Pf growth 96h 13µM (no result: Pf growth 48h)
C[C@H](CO)N1C[C@H](C)[C@@H](CN(C)Cc2ccc(C(=O)Nc3ccccc3N)cc2)Oc2c(NC(=O)C3CCCCC3)cccc2C1=O	HCV inh inconclusive (no result: CHX counter, Pf growth 48h, Shiga toxin inh, Pf growth 96h)
CCOc1ccc(S(=O)(=O)NC2=NCCCCC2)cc1	Pf growth 48h inconclusive (no result: CHX counter, Shiga toxin inh)
COc1ccc([N+](=O)[O-])cc1NC(=O)c1cn(-c2ccc(C)c(C)c2)c(=O)c2ccccc12	Pf growth 96h 12µM
Cc1cc(C)cc(NC(=O)c2oc3ccccc3c2COc2ccccc2)c1	Pf growth 48h inconclusive
COc1cc(CN2CCC(Oc3cc(C(=O)NC4CC4)ccc3OC)CC2)cc(OC)c1	Pf growth 96h inconclusive
COc1ccc(N(C(=O)CNC(=O)c2cccs2)C(C(=O)NC2CCCC2)c2ccncc2)cc1 (centres undefined)	Pf growth 96h 13µM
CN(C)CCNC(=O)/C(=C/c1ccc(-c2ccc(Cl)cc2Cl)o1)NC(=O)c1ccccc1	Pf growth 48h 11.7µM, HCV inh 10µM
O=C1c2ccccc2C(O)(c2ccccc2)N1c1ccc([N+](=O)[O-])cc1Cl (centres undefined)	none (no result: CHX counter, Pf growth 48h, Shiga toxin inh, Pf growth 96h)
COc1ccc([N+](=O)[O-])cc1NC(=O)C(C)OC(=O)/C=C/c1ccco1 (centres undefined)	CHX counter 17, Shiga toxin inh 36
O=C(c1ccc2c(c1)OCO2)c1ccc[nH]1	none (no result: CHX counter, Pf growth 48h, HCV inh, Shiga toxin inh, Pf growth 96h)
Nc1nnc(CC(=O)N/N=C/c2ccc(-c3cccc(C(=O)O)c3)o2)s1	CHX counter 61, Shiga toxin inh 142
Cc1ccc(NC(=O)C(C)C(=O)Nc2ccc(C)cc2)cc1	Pf growth 96h inconclusive
CCn1cc(C(=O)N[C@@H](CCSC)C(=O)NCCCN2CCOCC2)c(=O)c2cc3c(cc21)OCO3	none
O=C(COC(=O)c1ccccc1Br)NCC1CCCCC1	none (no result: CHX counter, Pf growth 48h, Shiga toxin inh, Pf growth 96h)
C/C(=N\NC(=O)c1ccccc1O)c1cccc(NC(=O)c2ccccc2)c1	CHX counter 19, Pf growth 48h inconclusive, Shiga toxin inh 42, Pf growth 96h inconclusive
O=C(O)CCC(=O)/C=C/c1ccccc1	Pf growth 96h inconclusive
O=C(NCC1CCOCC1)c1ccc(-c2ccc(F)c(F)c2)c2ccoc12	none (no result: CHX counter, Pf growth 48h, HCV inh, Shiga toxin inh, Pf growth 96h)
O=C(CN1C(=O)CSc2ncccc21)Nc1cccc(Cl)c1	Pf growth 48h 17µM
Fc1cccc(F)c1/C=C/c1ccc2ccccc2n1	CHX counter 24, Shiga toxin inh 54
O=c1[nH]c2nc(Br)[nH]c(=O)c2[nH]1	none (no result: CHX counter, Pf growth 48h, Shiga toxin inh, Pf growth 96h)
CC(=O)Nc1ccc(OCC=C(Cl)Cl)cc1	CHX counter 11, Shiga toxin inh 25
CCN(CC)CCCNC(=S)N1CCN(c2nc(-c3ccccc3)cs2)CC1	Pf growth 48h inconclusive, HCV inh 7.9µM
Cc1nc(Cc2nnc(SCC(=O)N3c4ccccc4NC(=O)C3(C)C)o2)cs1	none (no result: CHX counter, Pf growth 48h, HCV inh, Shiga toxin inh, Pf growth 96h)
Cc1nc2cc(NS(=O)(=O)c3ccccc3F)ccc2s1	none
Cc1ccc(Nc2ccc(NCc3ccccc3)nn2)cc1C	CHX counter 33, Pf growth 48h inconclusive, HCV inh inconclusive, Shiga toxin inh 68, Pf growth 96h inconclusive, AMA1-RON2 inh inconclusive
C=CCNc1nc(NCc2ccco2)nc(OCC)n1	none
Cc1cc(C)cc(NC(=S)NCC2CCN(C(C)c3ccccc3)C2)c1 (centres undefined)	Pf growth 48h inconclusive, Pf growth 96h 5.2µM
COc1cccc(N(C(=O)CNC(=O)c2ccco2)C(C(=O)NC2CCCC2)c2ccncc2)c1 (centres undefined)	none
Cc1c(C(N)=O)sc2nc(-c3ccccc3)cn12	CHX counter 36, HCV inh inconclusive, Shiga toxin inh 87, Pf growth 96h 10µM
O=c1[nH]c(C2CCN(S(=O)(=O)c3ccc(C(F)(F)F)cc3)CC2)nc2c1nnn2Cc1cccc(F)c1	Pf growth 48h inconclusive, Pf growth 96h inconclusive
COc1cc(CN2CCCCCC2)cc(OC)c1OC	none
